Screens (PubChem BioAssay)
Compounds with a hit are over-represented: about 2.5% of the library has one in this group of screens.
Casp1 inh: qHTS Assay for Allosteric/Competitive Inhibitors of Caspase-1; 75,000 tested, 0.03% active; Potency, µM (highest dose often 57.5 µM), actives largely listed as inhibitors; Caspase-1 enzyme, Ac-WEHD-AFC fluorogenic rate; P29466; AID 900, 2007
p53ts 32C tox: qHTS Screen for Compounds that Selectively Target Cancer Cells with p53 Mutations: Cytotoxicity of p53ts Cells at the Permissive Temperature. H1299-p53A138V at 32C, ATP luminescence viability, 24 h. Potency, µM (doses to about 46.1 µM), actives largely listed as cytotoxic. 130,000 tested, 0.93% active. AID 924, 2007; further: nearly all actives have a fitted effect of over 55% in size
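Cells: H1299 p53ts (A138V), 600/well, pre-incubated 16–30 h at 37C. Cpd up to 46 uM, 24 h, 32C. Readout: ATPlite luminescence, 20 min RT. Normalization: DMSO vs tamoxifen 100 uM. AC50 by Hill equation.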
FLuc inh: qHTS Assay for Inhibitors of Firefly Luciferase; Luciferin 4-monooxygenase (Photinus pyralis), P08659; purified firefly luciferase, luminescence, 8 min; Potency, µM (titrated, usually from 57.1 µM), most hits filed as inhibitors; 72,000 tested, 2.2% active; AID 411, 2009; further: nearly all actives have a fitted effect of over 40% in size
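Compounds were tested as concentration series (qHTS) against purified P. pyralis luciferase with luciferin and 10 uM ATP in 50 mM imidazole pH 7.2, 50 mM KCl, 7 mM MgCl2, 0.01% Tween 20, 0.05% BSA. Luminescence was read after 8 min at ambient temperature.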
Casp7 inh: qHTS Assay for Allosteric/Competitive Inhibitors of Caspase-7. P55210. recombinant caspase-7, Ac-DEVD-AFC fluorescence rate. Potency, µM (top dose mostly 57.5 µM), usual class: inhibitors. 75,000 tested, 0.02% active. AID 889, 2007; active means well fitted inhibition curve with a large enough effect in the main read-out, with a control signal flat, not every such curve was filed as active; inconclusive means small, poorly fitted or top-dose-only effect, or a change in a side signal
p53ts 39C tox: qHTS Screen for Compounds that Selectively Target Cancer Cells with p53 Mutations: Cytotoxicity of p53ts Cells at the Nonpermissive Temperature | H1299-p53A138V viability at 39C, ATP luminescence, 24 h | AID 902, 2007 | Potency, µM (series often up to 46.1 µM), actives largely listed as cytotoxic | 130,000 tested, 1.5% active; further: nearly all actives have a fitted effect of over 55% in size
IkB signaling: IkB Signaling; ABC-DLBCL IkBa-CBG/CBR dual luciferase ratio, 4 h; response scale: scaled: untreated 0%, proteasome inhibitor 100%; Potency, µM (series often up to 57.1 µM); 110,000 tested, 0.04% active; active means well fitted curve in the direction sought with a large enough effect in the signal ratio, not every such curve was filed as active; inconclusive means small, poorly fitted or top-dose-only effect, or a change in a side signal; the % refers to the signal ratio;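 further: the direction sought is a rising ratio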
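Luminescence ratio of IκBα-fused green versus native red beetle luciferase in OCI-Ly3 cells, 4 h post-doxycycline with compound; red signal alone, scaled from basal (0%) to zero light (-100%), flagged nonspecific or cytotoxic effects.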
Hits are given with their value; 0 = inactive; ? = inconclusive; - = not tested or not shown; ! = not active in a repeat; [ ] = remark or other dose. Unless noted, the call rests on the fitted dose curve; in most records, active means well fitted curve in the direction sought with a large enough effect; inconclusive means small, poorly fitted or top-dose-only effect, or another doubt; inactive means no such curve, though single readings can be large; an effect the other way counts as inactive or inconclusive.

SMILES	Casp1 inh	p53ts 32C tox	FLuc inh	Casp7 inh	p53ts 39C tox	IkB signaling
CCC(=O)N1CCN(c2ccc(NC(=O)c3cc4ccccc4o3)cc2Cl)CC1	0	?	0	0	?	?
Cc1ccccc1C(=O)Nc1cccc(NC(=O)c2ccc(C(C)(C)C)cc2)c1	-	10µM	-	-	12.6µM	0
Cn1c(CNc2ccccc2)nc2ccccc21	0	0	-	0	0	-
CN(C)C(=O)COc1ccc2ccc(=O)oc2c1	0	0	0	0	?	0
O=C(Nc1cccnc1)c1c(F)c(F)c(F)c(F)c1F	0	0	0	0	0	0
O=C(CCN1C(=O)COc2ccccc21)NCc1ccco1	0	0	0	0	0	0
O=C(Nc1ccc(N2CCN(C(=O)c3ccccc3)CC2)c(Cl)c1)c1ccco1	0	0	0	0	?	?
CCOC(=O)C1CCCN(c2ncnc3c2[nH]c2cccc(OC)c23)C1 (configuration not stated)	0	0	0	0	0	0
COc1cc(OC)c(N(C)C(=O)CSc2c3c(nc4ccc(Cl)cc24)CCCC3)cc1Cl	-	?	-	-	?	0
COc1ccc(NC(=O)N2CCCc3ccccc32)cc1	0	0	0	0	0	0
O=C(Nc1ccc2oc(-c3ccccc3)nc2c1)c1cccs1	-	0	-	-	0	-
Cc1c(N=Cc2nc3ccccc3[nH]2)c(=O)n(-c2ccccc2)n1C	0	0	16µM	0	0	0
Cc1ccc(OCCCSc2nc(-c3ccc(C(C)(C)C)cc3)nc3cc(=O)[nH]n23)cc1C	-	?	-	-	20µM	0
O=C(NCc1cccc(Cl)c1)c1ccc(NC(=O)N2CC3CCCN3c3ccccc32)cc1 (configuration not stated)	-	0	-	-	0	?
O=C(Nc1cccc(C(=O)N2CCCCC2)c1)c1nsc2ccccc12	-	16µM	-	-	10µM	0
CCOC(=O)c1sc(-c2ccccc2)cc1N	0	0	?	0	0	0
O=C(COC(=O)C1CCC1)NCc1ccccc1Cl	0	0	16µM	0	0	0
Cc1cc(C)cc(-n2ccnc2SCC(=O)Nc2nccs2)c1	0	0	0	0	0	0
Cc1ccnc(N(C(=O)c2cccs2)C(=O)c2cccs2)c1	0	?	0	0	13µM	0
CCc1cccc(NC(=O)c2ccc3c(=O)n4nc(Nc5ccccc5OC)sc4nc3c2)c1	-	3.2µM	-	-	5µM	0
O=C1CC(c2ccccc2)CN1C(=O)c1ccccc1 (configuration not stated)	0	0	0	0	0	0
COc1ccc(NC(=O)CCS(=O)(=O)c2ccc3c(c2)n(C)c(=O)c(=O)n3C)cc1Cl	-	0	-	-	0	0
CCN1CCN(C(=O)c2cc3cc4cc(OC)ccc4nc3s2)CC1	0	0	0	0	0	0
O=C(CNC(=O)c1ccco1)OCC(=O)c1ccc2c(c1)CCCC2	0	0	2µM	0	0	0
Cc1cc(C2N=C(N)Nc3nc4ccccc4n32)c(C)n1-c1ccccc1Cl (configuration not stated)	0	0	0	0	0	0
SMILES	Casp1 inh	p53ts 32C tox	FLuc inh	Casp7 inh	p53ts 39C tox	IkB signaling
Cc1ccc(Nc2c3c(nc4ccccc24)CCC3)cc1F	-	0	-	-	0	?
CCOc1ccc(CNC(=O)c2ccccc2NC(=O)c2nsc3ccccc23)cc1	-	?	-	-	10µM	0
Cc1cccc(N/C=C/C(=O)c2cccs2)c1C	-	-	-	-	10µM	-
COc1ccccc1OCCCCn1c(C2CC(=O)N(c3ccccc3Cl)C2)nc2ccccc21 (configuration not stated)	-	?	-	-	20µM	?
O=C1c2[nH]nc(-c3ccccc3O)c2C(c2ccc(F)cc2)N1Cc1ccco1 (configuration not stated)	0	0	0	0	0	?
O=C(COc1ccc(Cl)cc1Cl)NCc1ccncc1	0	0	0	0	0	0
CS(=O)(=O)N1CCc2cc(C(=O)OCC(=O)c3ccccc3)ccc21	0	0	13µM	0	0	0
CCN(CC)c1ccc(NC(=O)c2sc3ccccc3c2Cl)cc1	-	0	-	-	0	0
Cc1ccc2nc(N(Cc3cccnc3)C(=O)c3cccs3)sc2c1	-	0	-	-	0	?
Nn1cnn(Cc2ccccc2)c1=S	0	0	0	0	0	0
COc1ccc(CC(=O)NCCc2csc(-c3ccc(C(F)(F)F)cc3)n2)cc1	-	0	-	-	0	0
CCOC(=O)c1c(C)[nH]c(C(=O)COC(=O)C2CC2C)c1C (configuration not stated)	0	0	10µM	0	0	0
CC(=O)N=C(N)Sc1nc2ccccc2[nH]1	-	0	13µM	-	0	-
Clc1ccc(-n2ncc3c(NC4CCCC4)ncnc32)cc1	-	13µM	-	-	16µM	?
COC(=O)Cc1c(C)nc2nc(-c3ccc(C)cc3)[nH]n2c1=O	-	10µM	-	-	?	?
O=C1CCCCC1Sc1nnc(Cc2cccs2)n1CCc1ccccc1 (configuration not stated)	0	0	0	0	0	0
CC1CCCN(C(=O)c2cc3ccc4cccnc4c3[nH]2)C1 (configuration not stated)	-	0.79µM	-	-	1.6µM	?
c1ccc(-n2ncc3c(NCC4CCCO4)ncnc32)cc1 (configuration not stated)	-	-	0	-	-	-
CC1CCCN(Cc2nc3c(c(=O)n(C)c(=O)n3C)n2Cc2c(F)cccc2Cl)C1 (configuration not stated)	0	0	6.31µM	0	0	0
O=C(Nc1ncc(Cc2ccccc2)s1)c1cccs1	0	?	10µM	0	?	?
O=C(Nc1cccnc1)Nc1ccc(F)c(Cl)c1	0	?	20µM	0	0	0
CCC(Oc1ccccc1)C(=O)N1CCN(Cc2cc(=O)n3nc(-c4cccc(C)c4)sc3n2)CC1 (configuration not stated)	-	0	-	-	0	0
Nc1nc(N)c2nc(-c3ccccc3)c(N)nc2n1	-	13µM!	0	?	0	?
C[C@@H]1OC2C3=C(C(=O)[C@H]4O[C@@H]4[C@H]3O)[C@@H]1[C@H]1[C@H](C)OC=C3[C@H](O)[C@H]4O[C@H]4/C(=N\OCc4ccccc4)[C@@]321	0[11.5 µM]	0[9.22 µM]	0[11.4 µM]	0[11.5 µM]	4µM	-
CCCCn1nc(NC(=O)c2cccc(Cl)c2)c2cc3ccccc3nc21	-	0	-	-	0	?
SMILES	Casp1 inh	p53ts 32C tox	FLuc inh	Casp7 inh	p53ts 39C tox	IkB signaling
O=C(/C=C/Nc1ccc(F)cc1)c1ccco1	0	7.94µM	3.16µM	0	12.6µM	?
COc1ccccc1OCC(=O)Nc1ccccn1	0	10µM	10µM	0	7.9µM	?
CN1CCc2cccc3c2[C@@H]1Cc1ccc(O)c(O)c1-3	0	32µM!	0[11.4 µM]	0	10µM!	0[11.4 µM]
C=CCn1c(-c2cccs2)nc2ccccc21	0	0	0	0	0	0
COc1ccccc1Nc1nn2c(=O)c3ccc(C(=O)NCc4ccc(F)cc4)cc3nc2s1	-	3.2µM	-	-	3.2µM	0
CCCN(CCC)C(=O)CSc1c2c(nc3ccc(Cl)cc13)CCCC2	-	20µM	-	-	?	?
CC(=O)Nc1ccc2nc(-c3cc(C)ccc3C)[nH]c2c1	-	0	-	-	0	?
O=C(Nc1cccc(NC(=O)c2ccco2)c1)c1ccc2c(c1)OCO2	0	0	0	0	0	0
Cc1nc2cnc(Oc3ccccc3)nc2n(CCc2ccccc2)c1=O	0	0	0[11.4 µM]	0	0	0[11.4 µM]
